Drawing on PubChem BioAssay (NCI), this text covers growth for 13 compounds.

The structures appear in SMILES notation. The panel holds about 83,000 compounds, 20% with a hit somewhere; the sample as a whole holds those more often.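 Testing used 96-well plates and a 48-hour single-concentration exposure. Example: -40 means 40% of the starting cells died.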 Unmarked numbers belong to inactive results. Calls of active or inactive are those of the source. How the source made its calls: active means growth percent below 10; inactive means the rest.

The subject of the assay is NCI-H23 lung. The experiment in a line: NCI-60 one-dose screen, 48 h (100 = growth as untreated, 0 = no growth, -100 = all killed). To be noted: 10 µM unless noted.
Turning to `Cc1ccc(C(=O)Nc2cc(-n3cnc(F)c3)cc(C(F)(F)F)c2)cc1C#Cc1cnc2cccnn12`, the growth is 44.8%. For the compound `O=C(N/N=C/c1ccc(-c2cccc([N+](=O)[O-])c2)s1)c1[nH]c2ccc(Br)cc2c1-c1ccccc1`, the growth is 81.3%.

For the compound `Nc1cc2ccccc2c(=O)n1NC(=O)c1ccccc1`, the growth is 87.4%. For `C[C@@H]1[C@H]2C[C@@H](C[C@H]1NCc1nc3ccccc3n1C1CCCCCC1)C2(C)C`, the growth was 33%. The same measure for `COc1cc2cc(C(=O)N3C[C@@H](CCl)c4c3cc(OC(=O)N(CCC(=O)N3CCN(C)CC3)[C@H]3CCSSC3)c3ccccc43)[nH]c2c(OC)c1OC`: -87% (active); for `Cc1cn(-c2cc(NC(=O)c3ccc(C)c(-n4cc(-c5cnc6cccnn56)nn4)c3)cc(C(F)(F)F)c2)cn1`: 56.9%. `Cn1cc(-c2cc(N)n3nc(-c4c[nH]c5ccc(F)cc45)cc3n2)c2cccnc21`: the growth is -68.2% (active). As to `FC(F)(F)c1cc2c(Cl)ncnc2n1CCN1CCOCC1`, the growth was 62.9%.

`CCOC(=O)/C(F)=C/C1CC1C1CCN(C(=O)OC(C)(C)C)CC1` (stereo not drawn): the growth is 93.8%. `O=C(Nc1ccc(-c2ccc3c(c2)NC(=O)/C3=C\c2ccc[nH]2)cc1)Nc1cccc(Cl)c1`: the growth was -57.4% (active).

As for `O=Cc1cncc(-c2ccc3ncnc(N4CCc5cc(F)c(Cl)cc54)c3c2)c1`, the growth is 44.6%. `Fc1ccc(F)c(CNc2nc(SCCN3CCOCC3)nc3c2cnn3CC(Cl)c2ccc(Br)cc2)c1` (stereo not drawn): the growth was 40.3%. The same measure for `Cc1nc(N)ncc1-c1ccc2ncnc(N3CCc4cc(F)c(Cl)cc43)c2c1`: 84.3%.
